The campaign covered roughly 68,000 compounds. About 2,700 (4%) showed an effect of 50% or more. What follows is part of a selection rich in strong results, with near analogues and random picks from the rest.

The test deals with Plasmodium berghei. Description: Screen against P. berghei liver stage (PbLuc), transformed with Luciferase, at 2uM. The format is functional, HepG2. The settings on record: tested at 2 uM.
In the case of `CS(=O)(=O)N1CCC2(CCCN(CCCc3ccccc3)C2=O)C1` (stereo not given), the INHIBITION turned out to be -57.67%. As to `CCOc1ccc2ccccc2c1CNCC1CCNCC1`, the INHIBITION stood at -14.75%. With `Cc1cnn(CC2CCCCN2C(=O)CN(C)C2CC2)c1` (stereo not given) the figure was 21.31%. With `Cn1nc(C2CCCN2)c2c(C(=O)NC3CC3)cc(C3CC3)nc21` (stereo not given) the figure was 11.43%; with `Cn1c(CC2CCS(=O)(=O)C2)nnc1SCCOc1ccccc1F` (stereo not given), 7.08%; with `CCc1n[nH]c(C(=O)NCCn2ccnc2C)c1C`, 57.34%. For the compound `O=C(Nc1cccnc1)C1=Cc2ccccc2OC1`, the INHIBITION came to 3.62%. With `O=c1cc(N2CCCC2)cnn1CC(F)F` the figure was 18.81%; with `Cc1csc(C2CCCN(C(=O)c3cnn4ccc(C)nc34)C2)n1` (stereo not given), 14.96%; with `C=C(C)CN1CCN(Cc2nccn2C)C(C)C1` (stereo not given), 36.95%. For the compound `Cc1nc(C2CCCN2C(=O)c2ccc(F)cc2)ncc1C(N)=O` (stereo not given), the INHIBITION is recorded as 21.33%. As to `CCCc1cc(CN(C)C2CCSCC2)n[nH]1`, the INHIBITION is 36.28%.

Turning to `O=C(O)[C@]12CCCN(Cc3ccsc3)C[C@H]1CN(c1ccccn1)C2`, the INHIBITION came out at 27.73%. With `COc1cccc(-c2cc(NCCN(C)C)nc3[nH]ccc23)n1` the figure was 0.51%. With `CCOc1ncnc2c1CCN(C(=O)c1ccncc1F)CC2` the figure was 28.85%; with `CN(Cc1ccon1)C(=O)CN1C(=O)OC(C)(C)C1=O`, 70.76%; with `c1cnc(-c2noc(C3CN(Cc4ccc5c(c4)CCO5)C3)n2)nc1`, -17.26%. In the case of `c1ccc(N2CC[C@@H]3CN(Cc4ccncc4)CCO[C@@H]3C2)cc1`, the INHIBITION was -19.36%. With `Cc1noc(C(C)N2CCN(c3ncnc4ccccc34)CC2)n1` (stereo not given) the figure was 4.34%; with `CCN(Cc1nc2c(cnn2C)c(=O)[nH]1)c1ccccc1C`, -16.3%.

With `CC(C)N(C)Cc1cnc2n1CCN(S(=O)(=O)c1ccccc1)C2`, the INHIBITION is on record as 29.3%. In the case of `CS(=O)(=O)N1CCC2(CC1)COC(COc1cccnc1)C2` (stereo not given), the INHIBITION is 19.91%. With `CCCS(=O)(=O)N1CCC2(CC1)CC(=O)N(Cc1cc(F)cc(F)c1)C2` the figure was 8.76%; with `Cc1cc(-c2nnn(CCNS(C)(=O)=O)n2)ccc1F`, 69.72%; with `CC(C)NC(=O)Nc1ccc(-c2nc3c([nH]2)CCNC3)cc1`, -35.22%.

With `CC(C)(C)NC(=O)C1(Cc2ccccc2-c2ccncc2)CCOCC1`, the INHIBITION came out at 16.55%. With `CN(C)C(=O)CN1CCC2(C1)CN(CC1CCOC1)C2` (stereo not given) the figure was -54.01%; with `Cc1cccc(CCC(=O)N2CCOCC2c2c(C)n[nH]c2C)c1` (stereo not given), 74.35%; with `O=C(CC1CC1)NC[C@]12COC[C@H]1CN(c1ncccn1)C2`, 22.36%. On to `CCN1CC[C@@]2(C(=O)N3CCOCC3)CCN(C(=O)NC)CC[C@@H]12`, for which the INHIBITION is given as 19.42%. With `COCCS(=O)(=O)c1ncc(CN(C)C)n1Cc1ccccc1` the figure was 29.41%. `CCn1cnnc1C1CCN(C(=O)c2cccc(OC)c2OC)CC1`: the INHIBITION came out at 66.2%.

For `CC(C)NC(=O)[C@@H]1C[C@@H](N)CN1C(=O)c1cc2c([nH]c1=O)CCCC2`, the INHIBITION is 31.65%. Take `COCCCNC(=O)CN(C)C(=O)c1ccc(-n2cccc2)cc1O`: the INHIBITION is on record as -44.96%. Take `O=C(Cc1ccccc1Cl)N1CCN(CC(O)COCCO)CC1` (stereo not given): the INHIBITION came to -13.06%. As to `Nc1cccnc1N1CCN(c2ccccc2)CC1`, the INHIBITION is -43.35%. With `Cc1ccccc1C(C)NC(=O)Cc1c(C)nc2cc(=O)[nH]n2c1C` (stereo not given) the figure was -18.39%. As for `NC(=O)c1nc(COc2ccc3c(c2)OCO3)no1`, the INHIBITION is recorded as 54.49%. `Cc1nc2c(c(N3CCCC(OCc4ccccn4)C3)n1)CCNCC2` (stereo not given): the INHIBITION was found to be 20.71%.

For the compound `CCc1noc(CN(CC(=O)N2CCCCC2)c2ccc(C)cc2)n1`, the INHIBITION was determined as 38.67%. Regarding `O=C(Nc1c(N2CCCC2)cccc1N1CCCC1)c1cnccn1`, the INHIBITION stood at 19.33%. Take `O=C1N(Cc2ccccn2)C[C@H]2CN(S(=O)(=O)c3ccccc3)CCN12`: the INHIBITION is 50.72%. With `Cc1cc(C)c(CNC(=O)NCc2ccc3c(c2)CCC3)c(=O)[nH]1` the figure was -7.02%; with `CN(C)CCNC(=O)c1cc(-c2cnc(N(C)C)nc2)cn1CC1CC1`, 8.88%; with `CC1CCc2nc(O)c(C(=O)NCCCN3CCN(C)CC3)cc2C1` (stereo not given), 68.39%. In the case of `Cc1cnc2c(S(=O)(=O)NC3CCS(=O)(=O)C3)cccc2c1` (stereo not given), the INHIBITION is reported as -15.28%. With `CN1CCCC(CCC(=O)N2CCc3sc(C(=O)N(C)C)cc3C2)C1` (stereo not given) the figure was 74.44%.

Turning to `Cc1ccccc1C(C(=O)N(C)Cc1cnn(C)c1)N(C)C` (stereo not given), the INHIBITION came to -15.75%. With `Cn1nccc1C(=O)Nc1cc(C(F)(F)F)c[nH]c1=O` the figure was -27.71%. Take `CN(Cc1cnc(N)nc1)C(=O)c1coc(COc2ccccc2)n1`: the INHIBITION is listed as -31.73%. In the case of `COc1cc(C2(C(=O)N3CCN(CC(C)(C)O)CC3)CC2)ccc1C`, the INHIBITION was found to be 17.48%. For `CCCc1nc(C(=O)NCCN2CCC(c3ccccc3C)C2)cs1` (stereo not given), the INHIBITION was 6.88%. `Cn1c(N)nnc1SCC1OCCc2ccccc21` (stereo not given): the INHIBITION was 18.52%. With `CCOCCN1CCN(Cc2cccc(C(=O)N(C)C)c2)CC1CC` (stereo not given) the figure was 50.05%; with `CN(C)S(=O)(=O)N1C[C@H]2CC[C@@H](C1)N(Cc1ccc3c(c1)OCCO3)C2`, 8.48%; with `O=C(c1cc(F)cc(F)c1)N1C[C@H]2CNC[C@H]2C1`, 51.81%. With `CC(C)c1noc(OCC(=O)N(C)C(C)C)n1` the figure was -6.48%; with `CCN(CC)C(=O)[C@@H]1C[C@H](N)CN1c1nnc(-c2ccccc2)s1`, -51.55%; with `CCNC(=O)O[C@H]1COCCN(c2nc3ccccc3s2)C1`, 29.85%. With `O=C(CN1CCCCC1)Nc1cc(C(F)(F)F)ccc1-n1cccc1` the figure was 18.54%; with `NC1CCC(Nc2nccc(CCC(F)(F)F)n2)CC1` (stereo not given), 2.17%; with `CCN1CCC12CCN(C(=O)c1ccsc1)C2` (stereo not given), 13.75%. `Cc1ccc(CN2Cc3ccnn3CC(COCc3cccnc3)C2)o1` (stereo not given): the INHIBITION is on record as 49.25%.

With `O=C(CCc1ncc(-c2ccc(F)cc2)o1)NCCN1CCOCC1`, the INHIBITION stood at -45.79%. For the compound `Cc1cccc(CN2C[C@@H]3COC[C@]3(CNC(=O)C3CC3)C2)c1`, the INHIBITION stood at -2.81%. For `CC(C)c1cc2c(s1)NC(c1ccccc1)NC2=O` (stereo not given), the INHIBITION turned out to be 51.76%.

For the compound `O=C1CC(c2ccccc2)C2(CCN(C(=O)c3cnccn3)CC2)N1` (stereo not given), the INHIBITION is reported as 20.87%. With `CCc1cc(C(=O)N2CCc3nc4c(C)csc4c(=O)n3CC2)on1` the figure was 51.32%. As for `Cc1nc(CC(=O)N2CCc3nc(-c4cnccn4)nc(O)c3C2)cs1`, the INHIBITION is recorded as 34.9%. As to `COc1ccc(C[C@H]2CN(C3CCOCC3)CC[C@H]2OCC2CC2)cc1`, the INHIBITION turned out to be 68.29%.
